Data taken from publication PMC7862700, “An all-to-all approach to the identification of sequence-specific readers for epigenetic DNA modifications on cytosine”.

How the values were obtained:
Test in all cases: DAPPL (digital affinity profiling via proximity ligation, sequencing); 10 mM Tris-HCl pH 7.5, 50 mM NaCl, 1 mM DTT, 4% glycerol, room temperature, 30 min; GST-TFs on glutathione beads, 16-mer random dsDNA library, 0.1% formaldehyde crosslink after washing; high values mean tight binding
[1] = target: T1, FLI1 (Homo sapiens, UniProt Q01543 1-452); details: protein: recombinant; tags: N-terminal GST; dsDNA, one strand shown
T1 sequence: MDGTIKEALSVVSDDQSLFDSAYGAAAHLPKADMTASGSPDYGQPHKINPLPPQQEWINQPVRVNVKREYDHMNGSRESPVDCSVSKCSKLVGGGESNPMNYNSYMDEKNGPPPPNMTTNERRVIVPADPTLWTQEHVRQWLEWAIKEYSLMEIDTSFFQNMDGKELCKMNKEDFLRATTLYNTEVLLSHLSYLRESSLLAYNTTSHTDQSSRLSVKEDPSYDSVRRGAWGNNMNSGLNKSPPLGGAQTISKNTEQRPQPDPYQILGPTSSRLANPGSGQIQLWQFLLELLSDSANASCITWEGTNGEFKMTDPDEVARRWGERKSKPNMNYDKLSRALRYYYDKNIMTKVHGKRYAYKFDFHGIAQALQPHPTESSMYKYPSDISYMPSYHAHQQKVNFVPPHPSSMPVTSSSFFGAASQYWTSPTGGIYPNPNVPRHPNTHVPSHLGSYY
Procedure, shortened: (§1)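 Pools of DNA-barcoded human transcription factors, expressed in yeast as GST fusions on glutathione beads and combined with a tag-only sample, were incubated with 200 nmole of a 16-mer random double-stranded DNA library. Incubation took 30 min at room temperature in Tris/NaCl/DTT/glycerol buffer and was followed by washing, 0.1% formaldehyde crosslinking, proximity ligation (BsaI/T4 ligase, 1 h, 37 °C), PCR amplification and sequencing on an Illumina NextSeq500. Binding signal is the ratio of a hexamer's read frequency for a factor to its frequency for the tag-only sample.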

[2] = target: T2, ELK1 (Homo sapiens, UniProt P19419 1-428); details: protein: recombinant; tags: N-terminal GST; dsDNA, one strand shown
T2 sequence: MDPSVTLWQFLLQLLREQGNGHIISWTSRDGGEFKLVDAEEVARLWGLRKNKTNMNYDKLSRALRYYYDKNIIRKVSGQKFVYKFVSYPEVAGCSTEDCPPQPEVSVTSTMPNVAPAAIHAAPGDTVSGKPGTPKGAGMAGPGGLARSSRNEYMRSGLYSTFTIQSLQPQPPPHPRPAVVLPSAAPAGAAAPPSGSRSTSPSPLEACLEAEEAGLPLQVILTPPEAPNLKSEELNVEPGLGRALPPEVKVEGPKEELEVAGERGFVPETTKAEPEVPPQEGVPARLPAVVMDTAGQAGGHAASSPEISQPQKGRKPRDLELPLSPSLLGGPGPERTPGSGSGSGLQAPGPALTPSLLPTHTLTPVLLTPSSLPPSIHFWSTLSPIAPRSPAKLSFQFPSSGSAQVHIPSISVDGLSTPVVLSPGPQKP
Procedure, shortened: as §1

[3] = target: T3, GABPA (Homo sapiens, UniProt Q06546 1-454); details: protein: recombinant; tags: N-terminal GST; dsDNA, one strand shown
T3 sequence: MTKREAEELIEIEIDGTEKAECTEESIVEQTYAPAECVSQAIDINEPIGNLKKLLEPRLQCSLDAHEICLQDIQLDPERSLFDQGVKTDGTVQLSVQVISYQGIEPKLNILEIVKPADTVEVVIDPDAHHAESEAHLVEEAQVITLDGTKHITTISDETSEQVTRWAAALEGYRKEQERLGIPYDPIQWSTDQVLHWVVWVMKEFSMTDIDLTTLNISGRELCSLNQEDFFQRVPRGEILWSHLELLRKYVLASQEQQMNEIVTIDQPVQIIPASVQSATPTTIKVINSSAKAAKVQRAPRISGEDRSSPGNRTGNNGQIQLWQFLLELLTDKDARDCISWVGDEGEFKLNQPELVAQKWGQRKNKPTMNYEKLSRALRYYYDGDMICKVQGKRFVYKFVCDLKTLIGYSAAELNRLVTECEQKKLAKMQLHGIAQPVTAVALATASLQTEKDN
Procedure, shortened: as §1

[4] = target: T4, ERG (Homo sapiens, UniProt P11308 1-479); details: protein: recombinant; tags: N-terminal GST; dsDNA, one strand shown
T4 sequence: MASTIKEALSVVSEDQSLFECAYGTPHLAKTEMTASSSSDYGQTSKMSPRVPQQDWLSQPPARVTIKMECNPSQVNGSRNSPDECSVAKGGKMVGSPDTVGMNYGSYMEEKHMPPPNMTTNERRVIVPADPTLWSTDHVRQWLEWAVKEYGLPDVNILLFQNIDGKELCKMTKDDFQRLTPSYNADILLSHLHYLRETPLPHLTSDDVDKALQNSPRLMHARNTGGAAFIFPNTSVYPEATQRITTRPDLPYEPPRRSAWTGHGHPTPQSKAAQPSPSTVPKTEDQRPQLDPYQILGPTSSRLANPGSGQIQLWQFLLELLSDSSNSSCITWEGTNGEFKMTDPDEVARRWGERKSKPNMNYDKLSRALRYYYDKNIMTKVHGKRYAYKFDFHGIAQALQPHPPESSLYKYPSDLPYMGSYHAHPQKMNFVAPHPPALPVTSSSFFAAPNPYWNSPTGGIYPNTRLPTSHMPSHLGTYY
Procedure, shortened: as §1

[5] = target: ELF1 (Homo sapiens, UniProt P32519 1-619); details: protein: recombinant; tags: N-terminal GST; dsDNA, one strand shown
Chain of ELF1 (P32519 whole entry): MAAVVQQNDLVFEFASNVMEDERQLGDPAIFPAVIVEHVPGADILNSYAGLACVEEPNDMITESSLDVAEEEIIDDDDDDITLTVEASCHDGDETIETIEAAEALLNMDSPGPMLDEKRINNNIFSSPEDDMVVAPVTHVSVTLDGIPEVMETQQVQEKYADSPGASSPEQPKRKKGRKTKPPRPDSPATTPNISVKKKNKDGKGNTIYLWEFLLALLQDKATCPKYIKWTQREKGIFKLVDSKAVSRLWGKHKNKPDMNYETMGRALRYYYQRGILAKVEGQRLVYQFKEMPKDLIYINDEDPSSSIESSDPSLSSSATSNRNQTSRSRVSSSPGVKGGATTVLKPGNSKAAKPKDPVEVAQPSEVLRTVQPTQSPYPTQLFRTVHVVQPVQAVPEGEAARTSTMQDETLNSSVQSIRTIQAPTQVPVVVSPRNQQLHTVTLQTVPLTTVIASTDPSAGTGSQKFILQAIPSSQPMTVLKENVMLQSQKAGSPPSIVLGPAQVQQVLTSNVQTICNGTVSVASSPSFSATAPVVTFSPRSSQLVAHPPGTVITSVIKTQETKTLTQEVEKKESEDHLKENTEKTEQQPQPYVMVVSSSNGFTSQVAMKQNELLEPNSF
Procedure, shortened: as §1

[6] = target: T5, EHF (Homo sapiens, UniProt Q9NZC4 1-300); details: protein: recombinant; tags: N-terminal GST; dsDNA, one strand shown
T5 sequence: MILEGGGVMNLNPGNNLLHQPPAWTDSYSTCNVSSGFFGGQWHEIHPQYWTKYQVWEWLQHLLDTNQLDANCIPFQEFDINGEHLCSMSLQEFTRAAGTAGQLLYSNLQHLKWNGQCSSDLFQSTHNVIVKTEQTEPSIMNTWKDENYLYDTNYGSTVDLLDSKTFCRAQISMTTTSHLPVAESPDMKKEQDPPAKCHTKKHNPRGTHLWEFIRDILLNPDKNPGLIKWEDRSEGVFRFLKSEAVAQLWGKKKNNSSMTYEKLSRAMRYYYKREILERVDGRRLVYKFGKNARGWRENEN
Procedure, shortened: as §1

[7] = target: SPI1 (Homo sapiens, UniProt P17947 1-270); details: protein: recombinant; tags: N-terminal GST; dsDNA, one strand shown
Procedure, shortened: as §1

[8] = target: SPIB (Homo sapiens, UniProt Q01892 1-262); details: protein: recombinant; tags: N-terminal GST; dsDNA, one strand shown
Chain of SPIB (Q01892 whole entry): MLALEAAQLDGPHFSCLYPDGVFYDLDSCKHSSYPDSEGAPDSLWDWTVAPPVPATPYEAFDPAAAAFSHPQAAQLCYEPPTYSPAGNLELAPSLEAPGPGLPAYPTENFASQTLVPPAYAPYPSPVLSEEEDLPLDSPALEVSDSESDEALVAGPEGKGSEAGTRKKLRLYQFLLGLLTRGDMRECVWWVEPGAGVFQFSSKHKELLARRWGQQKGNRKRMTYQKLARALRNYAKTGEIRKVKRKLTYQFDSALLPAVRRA
Procedure, shortened: as §1

[9] = target: T6, ELK3 (Homo sapiens, UniProt P41970 1-407); details: protein: recombinant; tags: N-terminal GST; dsDNA, one strand shown
T6 sequence: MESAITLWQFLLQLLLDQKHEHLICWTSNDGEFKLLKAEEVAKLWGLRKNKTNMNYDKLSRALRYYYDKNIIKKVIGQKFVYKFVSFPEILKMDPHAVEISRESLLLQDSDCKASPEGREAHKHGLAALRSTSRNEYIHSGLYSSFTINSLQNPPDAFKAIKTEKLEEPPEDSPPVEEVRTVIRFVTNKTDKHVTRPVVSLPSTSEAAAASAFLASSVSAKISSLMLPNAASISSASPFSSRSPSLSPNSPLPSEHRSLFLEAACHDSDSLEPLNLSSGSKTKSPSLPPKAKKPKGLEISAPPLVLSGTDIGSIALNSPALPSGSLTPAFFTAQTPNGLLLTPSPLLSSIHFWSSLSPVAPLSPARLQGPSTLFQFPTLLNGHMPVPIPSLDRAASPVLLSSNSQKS
Procedure, shortened: as §1

[10] = target: T7, FEV (Homo sapiens, UniProt Q99581 1-238); details: protein: recombinant; tags: N-terminal GST; dsDNA, one strand shown
T7 sequence: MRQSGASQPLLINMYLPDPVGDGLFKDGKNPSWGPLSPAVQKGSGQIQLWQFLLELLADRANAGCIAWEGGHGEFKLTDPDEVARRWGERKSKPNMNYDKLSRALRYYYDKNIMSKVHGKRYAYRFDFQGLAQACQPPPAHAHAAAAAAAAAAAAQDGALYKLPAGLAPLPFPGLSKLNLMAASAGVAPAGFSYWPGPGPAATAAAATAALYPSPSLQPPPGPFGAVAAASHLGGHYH
Procedure, shortened: as §1

[11] = target: ETV5 (Homo sapiens, UniProt P41161 1-510); details: protein: recombinant; tags: N-terminal GST; dsDNA, one strand shown
Chain of ETV5 (P41161 whole entry): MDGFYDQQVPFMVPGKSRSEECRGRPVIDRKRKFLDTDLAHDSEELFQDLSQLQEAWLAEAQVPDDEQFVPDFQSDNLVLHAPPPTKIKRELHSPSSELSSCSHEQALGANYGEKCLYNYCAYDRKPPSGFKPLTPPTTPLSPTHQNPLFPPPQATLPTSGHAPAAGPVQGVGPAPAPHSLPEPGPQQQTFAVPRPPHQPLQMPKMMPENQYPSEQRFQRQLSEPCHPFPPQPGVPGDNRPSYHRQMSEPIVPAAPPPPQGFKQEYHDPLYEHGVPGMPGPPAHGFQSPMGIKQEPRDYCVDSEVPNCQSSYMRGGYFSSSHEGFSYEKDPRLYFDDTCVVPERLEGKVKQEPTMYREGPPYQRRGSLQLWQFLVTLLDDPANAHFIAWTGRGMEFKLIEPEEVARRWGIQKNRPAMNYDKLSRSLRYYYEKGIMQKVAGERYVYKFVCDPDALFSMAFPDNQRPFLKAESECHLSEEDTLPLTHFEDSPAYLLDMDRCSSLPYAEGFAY
Procedure, shortened: as §1

[12] = target: HSF1 (Homo sapiens, UniProt Q00613 1-529); details: protein: recombinant; tags: N-terminal GST; chain copies: 3; dsDNA, one strand shown
Chain of HSF1 (Q00613 whole entry): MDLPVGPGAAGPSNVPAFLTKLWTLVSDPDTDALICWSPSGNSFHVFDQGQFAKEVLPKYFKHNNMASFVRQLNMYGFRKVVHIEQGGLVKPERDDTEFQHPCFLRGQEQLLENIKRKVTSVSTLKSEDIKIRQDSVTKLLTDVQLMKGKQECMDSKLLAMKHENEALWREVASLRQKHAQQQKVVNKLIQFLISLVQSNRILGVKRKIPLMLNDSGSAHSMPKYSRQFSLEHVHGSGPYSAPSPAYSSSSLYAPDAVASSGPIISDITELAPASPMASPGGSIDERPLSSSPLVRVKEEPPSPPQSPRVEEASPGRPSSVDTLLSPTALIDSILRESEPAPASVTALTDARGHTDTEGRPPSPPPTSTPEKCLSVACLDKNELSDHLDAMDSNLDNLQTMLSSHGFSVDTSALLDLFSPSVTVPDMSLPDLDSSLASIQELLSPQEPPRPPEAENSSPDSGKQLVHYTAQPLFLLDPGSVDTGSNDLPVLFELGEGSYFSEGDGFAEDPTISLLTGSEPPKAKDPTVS
Procedure, shortened: as §1

[13] = target: T8, SPIC (Homo sapiens, UniProt Q8N5J4 1-248); details: protein: recombinant; tags: N-terminal GST; dsDNA, one strand shown
T8 sequence: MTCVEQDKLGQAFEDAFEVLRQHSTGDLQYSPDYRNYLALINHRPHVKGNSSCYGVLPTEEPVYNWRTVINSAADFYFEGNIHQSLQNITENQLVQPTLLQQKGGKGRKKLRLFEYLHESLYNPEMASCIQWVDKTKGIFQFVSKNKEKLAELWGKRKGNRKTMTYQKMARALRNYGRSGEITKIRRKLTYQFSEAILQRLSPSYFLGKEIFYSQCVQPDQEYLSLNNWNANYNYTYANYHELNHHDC
Procedure, shortened: as §1

[14] = target: ELF4 (Homo sapiens, UniProt Q99607 1-663); details: protein: recombinant; tags: N-terminal GST; dsDNA, one strand shown
Chain of ELF4 (Q99607 whole entry): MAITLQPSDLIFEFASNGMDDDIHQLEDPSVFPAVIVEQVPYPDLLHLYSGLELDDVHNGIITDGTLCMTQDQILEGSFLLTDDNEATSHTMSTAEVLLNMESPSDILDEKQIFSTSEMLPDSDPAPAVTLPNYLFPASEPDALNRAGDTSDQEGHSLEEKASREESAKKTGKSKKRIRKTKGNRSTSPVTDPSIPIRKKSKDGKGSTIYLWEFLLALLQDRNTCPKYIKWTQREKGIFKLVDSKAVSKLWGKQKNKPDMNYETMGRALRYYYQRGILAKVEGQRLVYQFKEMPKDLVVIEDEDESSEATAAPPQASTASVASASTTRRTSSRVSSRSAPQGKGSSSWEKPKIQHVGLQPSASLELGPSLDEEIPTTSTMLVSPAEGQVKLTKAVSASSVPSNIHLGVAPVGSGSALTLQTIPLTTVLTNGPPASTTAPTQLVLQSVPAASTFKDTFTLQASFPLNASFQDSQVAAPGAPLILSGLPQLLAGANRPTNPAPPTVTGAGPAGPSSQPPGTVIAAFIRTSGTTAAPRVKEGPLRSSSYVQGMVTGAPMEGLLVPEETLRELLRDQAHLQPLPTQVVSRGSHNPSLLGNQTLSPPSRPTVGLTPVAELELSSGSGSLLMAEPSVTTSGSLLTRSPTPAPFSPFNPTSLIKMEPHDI
Procedure, shortened: as §1

[15] = target: T9, ELK4 (Homo sapiens, UniProt P28324-2 1-405); details: protein: recombinant; tags: N-terminal GST; dsDNA, one strand shown
T9 sequence: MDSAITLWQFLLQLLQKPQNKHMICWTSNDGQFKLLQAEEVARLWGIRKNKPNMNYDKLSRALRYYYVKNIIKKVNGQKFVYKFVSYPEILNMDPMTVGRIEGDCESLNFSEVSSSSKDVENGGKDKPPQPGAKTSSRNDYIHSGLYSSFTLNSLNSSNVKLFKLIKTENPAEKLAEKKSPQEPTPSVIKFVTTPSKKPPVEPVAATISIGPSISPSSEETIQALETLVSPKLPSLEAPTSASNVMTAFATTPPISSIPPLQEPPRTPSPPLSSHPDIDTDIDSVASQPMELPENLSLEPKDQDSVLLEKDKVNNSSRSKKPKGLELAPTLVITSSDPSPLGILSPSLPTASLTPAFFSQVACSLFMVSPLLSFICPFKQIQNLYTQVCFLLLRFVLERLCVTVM
Procedure, shortened: as §1

[16] = target: T10, ETV2 (Homo sapiens, UniProt O00321 1-342); details: protein: recombinant; tags: N-terminal GST; dsDNA, one strand shown
T10 sequence: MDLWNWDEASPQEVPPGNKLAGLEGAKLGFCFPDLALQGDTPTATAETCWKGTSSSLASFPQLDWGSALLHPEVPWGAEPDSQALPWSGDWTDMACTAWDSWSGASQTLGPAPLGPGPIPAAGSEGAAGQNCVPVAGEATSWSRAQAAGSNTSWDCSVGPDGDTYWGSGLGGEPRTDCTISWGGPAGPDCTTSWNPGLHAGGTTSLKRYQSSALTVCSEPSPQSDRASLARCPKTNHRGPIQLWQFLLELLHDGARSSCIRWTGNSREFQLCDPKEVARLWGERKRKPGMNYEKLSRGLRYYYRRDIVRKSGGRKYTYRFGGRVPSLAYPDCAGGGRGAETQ
Procedure, shortened: as §1

[17] = target: T11, ELF3 (Homo sapiens, UniProt P78545 1-371); details: protein: recombinant; tags: N-terminal GST; dsDNA, one strand shown
T11 sequence: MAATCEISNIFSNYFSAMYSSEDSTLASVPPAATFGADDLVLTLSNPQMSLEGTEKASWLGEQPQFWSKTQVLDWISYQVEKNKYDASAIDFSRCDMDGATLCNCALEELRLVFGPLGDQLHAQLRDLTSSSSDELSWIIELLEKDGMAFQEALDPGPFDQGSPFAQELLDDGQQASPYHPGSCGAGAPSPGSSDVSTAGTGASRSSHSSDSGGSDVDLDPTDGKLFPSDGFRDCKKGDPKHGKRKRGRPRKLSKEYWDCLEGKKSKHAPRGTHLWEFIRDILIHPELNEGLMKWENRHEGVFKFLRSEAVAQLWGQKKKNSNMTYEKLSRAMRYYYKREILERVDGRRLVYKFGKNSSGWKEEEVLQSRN
Procedure, shortened: as §1

[18] = target: CRX (Homo sapiens, UniProt O43186 1-299); details: protein: recombinant; tags: N-terminal GST; dsDNA, one strand shown
Chain of CRX (O43186 whole entry): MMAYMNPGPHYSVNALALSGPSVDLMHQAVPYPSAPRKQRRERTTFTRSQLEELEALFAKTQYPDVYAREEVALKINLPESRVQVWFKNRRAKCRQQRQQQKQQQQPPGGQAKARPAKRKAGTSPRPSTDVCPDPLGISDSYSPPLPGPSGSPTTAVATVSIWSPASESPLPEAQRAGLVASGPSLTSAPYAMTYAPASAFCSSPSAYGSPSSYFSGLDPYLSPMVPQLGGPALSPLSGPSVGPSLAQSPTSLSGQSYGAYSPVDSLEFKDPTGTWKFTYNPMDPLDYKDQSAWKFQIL
Procedure, shortened: as §1

[19] = target: ETV1 (Homo sapiens, UniProt P50549 1-477); details: protein: recombinant; tags: N-terminal GST; dsDNA, one strand shown
Chain of ETV1 (P50549 whole entry): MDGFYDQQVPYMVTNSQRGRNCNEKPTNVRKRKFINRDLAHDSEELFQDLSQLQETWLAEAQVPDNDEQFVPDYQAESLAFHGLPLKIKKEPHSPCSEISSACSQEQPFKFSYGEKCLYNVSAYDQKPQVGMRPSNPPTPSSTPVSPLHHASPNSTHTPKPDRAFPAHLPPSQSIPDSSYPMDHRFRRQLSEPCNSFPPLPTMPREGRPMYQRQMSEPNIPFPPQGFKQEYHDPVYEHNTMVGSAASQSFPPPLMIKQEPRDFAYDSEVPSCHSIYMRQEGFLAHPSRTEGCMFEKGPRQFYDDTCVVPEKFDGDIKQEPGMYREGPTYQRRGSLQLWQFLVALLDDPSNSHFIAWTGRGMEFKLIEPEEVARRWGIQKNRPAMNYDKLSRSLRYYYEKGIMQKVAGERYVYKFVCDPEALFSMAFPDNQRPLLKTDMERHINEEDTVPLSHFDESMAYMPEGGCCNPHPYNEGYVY
Procedure, shortened: as §1

ATTCCG
binding signal [1]: 1.84 fold enrichment (6-mer frequency, TF over GST control) | binding signal [2]: 1.84 fold enrichment (6-mer frequency, TF over GST control) | binding signal [3]: 1.65 fold enrichment (6-mer frequency, TF over GST control) | binding signal [4]: 1.82 fold enrichment (6-mer frequency, TF over GST control) | binding signal [5]: 1.61 fold enrichment (6-mer frequency, TF over GST control) | binding signal [6]: 1.86 fold enrichment (6-mer frequency, TF over GST control) | binding signal [7]: 1.69 fold enrichment (6-mer frequency, TF over GST control) | binding signal [8]: 1.78 fold enrichment (6-mer frequency, TF over GST control) | binding signal [9]: 1.78 fold enrichment (6-mer frequency, TF over GST control) | binding signal [10]: 1.79 fold enrichment (6-mer frequency, TF over GST control) | binding signal [11]: 1.97 fold enrichment (6-mer frequency, TF over GST control) | binding signal [12]: 1.52 fold enrichment (6-mer frequency, TF over GST control) | binding signal [13]: 1.82 fold enrichment (6-mer frequency, TF over GST control) | binding signal [14]: 1.61 fold enrichment (6-mer frequency, TF over GST control) | binding signal [15]: 1.54 fold enrichment (6-mer frequency, TF over GST control) | binding signal [16]: 1.79 fold enrichment (6-mer frequency, TF over GST control) | binding signal [17]: 1.78 fold enrichment (6-mer frequency, TF over GST control) | binding signal [18]: 1.27 fold enrichment (6-mer frequency, TF over GST control) | binding signal [19]: 1.81 fold enrichment (6-mer frequency, TF over GST control)
